# MARV entry inh – blocks Marburg virus binding to or entry into cells; Marburg virus pseudotyped entry inhibition, cell reporter; Potency, µM (top dose mostly 37.8 µM), without a hit: at the top dose activity change, negative = inhibition, usual class: inhibitors; actives 1.8% (n = 300,000); AID 540276; calls by dose curve; tested in HEK293 cells; also: potency is read from the fitted curve at half-maximal effect
# VACV mCherry inh – vaccinia inhibition (mCherry reporter); Vaccinia virus mCherry reporter infection, fluorescence; Potency, µM (top dose mostly 36.5 µM), without a hit: at the top dose activity change, negative = inhibition, hits mostly inhibitors; actives 0.63% (n = 310,000); calls by dose curve; tested in A549 cells; also: potency is read from the fitted curve at half-maximal effect; nearly all actives have a fitted effect of over 35% in size
# LASV entry inh – inhibitors of Lassa virus binding or cell entry. actives 1.2% (n = 300,000). Potency, µM (highest dose often 37.9 µM), without a hit: at the highest dose activity change, negative = inhibition, hits mostly inhibitors. Lassa virus pseudotype entry inhibition, cell reporter; calls by dose curve; tested in HEK293 cells; also: potency is read from the fitted curve at half-maximal effect; nearly all actives have a fitted effect of over 50% in size
# HCMV antiviral – blocks human cytomegalovirus replication; actives 4.5% (n = 410,000); activity change, negative = inhibition, % at 57.5 µM; AID 1259415; HFF cells, HCMV-luciferase reporter, 72 h; active compounds read low; in the data active = activity change below about -60%; inconclusive = no clear call, values can overlap the other calls; inactive = above about -39%
#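 Steps: HFFs plated, 16 h 37C; compounds added; HCMV-luciferase added to MOI 1 PFU/cell; 72 h 37C; OneGlo reagent, 5 min room temperature; luminescence read, normalized to controls.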
# FMDV inh – blocks foot and mouth disease virus | actives 1.2% (n = 410,000) | FMDV antiviral cell-based qHTS | Potency, µM (doses to about 57.9 µM), without a hit: at the highest dose activity change, negative = inhibition, usual class: inhibitors; calls by dose curve; tested in HEK293T cells; also: read-out not given here; potency is read from the fitted curve at half-maximal effect; nearly all actives have a fitted effect of over 45% in size
# Vaccinia Venus – inhibitors of vaccinia virus (Venus reporter) | Vaccinia virus Venus reporter expression, fluorescence | Potency, µM (doses to about 36.5 µM), for the others: top-dose activity change, negative = inhibition, usual class: inhibitors | actives 0.46% (n = 330,000); calls by dose curve; tested in A549 cells; also: potency is read from the fitted curve at half-maximal effect; nearly all actives have a fitted effect of over 30% in size
# An asterisk follows results filed as active; i = inactive; ? = inconclusive; / = no result shown; [ ] = remark or other dose. Only some compounds are listed: those with a hit (about 6.5% of all), similar ones and a draw of the others. % is scaled to controls: 0 for no effect and ±100 for the full control effect.
SMILES,MARV entry inh,VACV mCherry inh,LASV entry inh,HCMV antiviral,FMDV inh,Vaccinia Venus
CCOc1ccc(S(=O)(=O)NCCC(=O)N2CCN(c3ccccc3O)CC2)cc1,-15.3%,-17.1%,-18.0%,-17.8,-21.8%,?
Cc1ccc(NC(=O)CSc2n[nH]c(C)c2[N+](=O)[O-])cc1C,2.0%,-7.2%,7.4%,-68.9*,-12.2%,-7.6%
O=C(c1ccccc1F)N1CC(=O)N2[C@H](CO)[C@H](c3ccc(Br)cc3)[C@@H]2C1,/,/,/,-9.4,/,/
Cc1csc(SCC(=O)Nc2cccc3nsnc23)n1,7.8%,/,?,-74.7*,-8.9%,?
Cc1ccc(C)c(N2CCN(c3ncnc4c3nc3n4CCCCC3)CC2)c1,/,-9.0%,-3.9%[46.1 µM],3.4,-7.2%,-12.2%
CC(=O)NC1=NN(C(C)=O)C2(S1)C(=O)N(CC(C)C)c1ccc(C)cc12 (stereo not given),/,/,/,13.2,80.6%,/
O=C(Nc1ccc(F)cc1)Nc1ccc2snnc2c1,?,-26.5%,-26.4%[46.1 µM],-75.1*,-17.0%,-28.1%
CCOc1ccccc1C(=O)N1CCN(c2cccc(Cl)c2)CC1,?,?,?,-85.1*,-18.8%,?
CC(C)N1C(=O)/C(=C\c2nc3ccccc3c(=O)n2-c2ccccc2)c2ccccc21,?,11.2µM*,?,-95.0*,17.8µM*,?
CCCc1nn2c(=O)cc(COC(=O)c3ccc(NC(=O)c4cccs4)cc3)nc2s1,/,-1.1%,11.7%[46.1 µM],-96.5*,-14.9%,-17.6%
O=C1CCCc2nc(N3CCN(c4ccccc4)CC3)ncc21,?,/,?,-9.5,2.0%,/
CCCCN=CN1c2ccccc2-n2cccc2C1c1ccc(CC)cc1 (stereo not given),/,/,/,52.1,/,/
COc1cccc(/C=C2/SC(=S)N(CCCC(=O)Nc3ccc(O)cc3)C2=O)c1,/,/,/,-99.4*,26.4%,/
CC(=O)Nc1nc(C)c(-c2csc(Nc3cccc([N+](=O)[O-])c3)n2)s1,14.1µM*,5.01µM*,?,-9.0,-25.7%,?
Cc1ccc(C(=O)N/N=C/c2cc(Br)ccc2O)cn1,/,/,/,-102.3*,16.5%,/
Oc1ccc(Br)cc1/C=N/NC(=S)NCCc1ccccc1,?,1µM*,-12.8%[46.1 µM],-18.3,2.5%,-11.1%
COc1ccc(-c2csc3ncnc(N4CCN(S(=O)(=O)c5ccc(C)cc5)CC4)c23)cc1,?,?,-17.9%,-39.2,-23.0%,-15.3%
Clc1ccc2c(c1)C1OCCC1C(c1ccco1)N2 (stereo not given),-13.9%,?,0.4%,152.2,9.9%,-16.2%
CCC(C)Sc1ccc(-c2nc3ccc(C)cn3c2NC2CCCCC2)cc1 (stereo not given),/,8.91µM*,/,/,-12.1%,?
CC(=O)c1ccc(C(=O)Nc2sc3c(c2C(N)=O)CCN(Cc2ccccc2)C3)cc1,/,/,/,-74.1*,/,/
Cn1cnc(S(=O)(=O)N2CCC(C(=O)N3CCN(c4ccc(Cl)cc4)CC3)CC2)c1,/,-13.7%,-11.5%[46.1 µM],-14.2,-7.5%,-17.6%
COc1ccc(N2CCN(C(=O)c3ccc(CNS(=O)(=O)c4ccc(C)cc4)cc3)CC2)cc1,?,-23.2%,?,?,-28.5%,-26.2%
CC(C)n1cc(/C=C2/NC(=O)NC2=O)c2ccccc21,4.6%[46.1 µM],?,9.7%,6.8,-16.8%,-19.4%
Cc1cc(C(=O)O)cc(S(=O)(=O)Nc2ccccc2C(=O)NC2CC2)c1C,?,i,9.7%,-8.5,-10.3%,-6.1%
O=C(N/N=C/c1ccc(F)cc1)c1c(O)c2ccccc2[nH]c1=O,16.8%,-9.8%,-1.6%,-21.4,?,0.7%
SMILES,MARV entry inh,VACV mCherry inh,LASV entry inh,HCMV antiviral,FMDV inh,Vaccinia Venus
O=C(O)c1ccc(NC2=C(Cl)C(=O)c3ccccc3C2=O)cc1,/,/,/,?,25.1µM*,/
O=c1c(Cl)c(NCCCO)cnn1-c1nc2ccccc2[nH]1,?,-12.1%,?,-98.2*,9.8%,9.1%
COc1ccc(SC[C@H](Cc2ccccc2)N2CC[C@@H](C)CCC2=O)cc1,/,-4.5%,/,-35.9,13.1%,-19.9%
Cc1nn2c(=O)cc(COC(=O)c3ccc(NC(=O)CCc4ccccc4)cc3)nc2s1,/,-1.1%,2.2%[46.1 µM],56.1,11.2µM*,-6.5%
COc1cc(C(=O)NC2CCN(C)CC2)ccc1Nc1ncc2c(n1)N(C1CCCC1)CCC(=O)N2C(C)C,/,?,/,/,-1.1%,?
O=C(CNc1ccccc1F)Nc1cc(S(=O)(=O)N2CCCCC2)ccc1Cl,/,/,/,-26.4,-21.6%,/

# High-throughput results deposited in PubChem by National Center for Advancing Translational Sciences (NCATS).
